Assay outcomes from PubChem.
An excerpt weighted towards active compounds, which were near 1.6% of everything screened.
Akt phos inh: blocks phosphorylation of Akt; Neuro2A IGF-stimulated pAkt S473 HTRF, 20 min; stronger effect = lower value; activity change, % for hits at 50 µM; actives 0.32% (n = 360,000); in the data active = activity change below about -80%; inconclusive = mostly about -51% to -80%; also: % is scaled to controls: 0 for no effect and ±100 for the full control effect
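Neuro2A cells in DMEM with 0.5% FBS, overnight at 37 deg C, given compound at single 50 µM final, then IGF (6 nM final) for 20 min at 37 deg C. Lysed; phospho-Akt Ser473 by HTRF after 24 h, 665/615 ratio.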
gsp antagonist: antagonizes gsp, the McCune-Albright syndrome mutation; gsp-mutant cells, cAMP HTRF, 30 min; Potency, µM (top dose mostly 76.9 µM), inactives show at the top dose activity change, negative = inhibition, hits mostly inhibitors; actives 0.4% (n = 340,000); AID 624288; calls by dose curve; cell line not stated here;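 also: intracellular cAMP measured with PDE inhibitor Ro 20-1724 present during compound exposure; potency is read from the fitted curve at half-maximal effect; % is scaled to controls: 0 for no effect and ±100 for the full control effect; nearly all actives have a fitted effect of over 65% in size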
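G418-selected cells were plated in DMEM/10% FBS for 16-24 h at 37C, then treated with compounds plus the PDE inhibitor […] (300 uM solution added) for 30 min at 37C. Intracellular cAMP was measured by HTRF after 30 min lysis at room temperature.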
GRP78 ERSR act: inducers of ER stress response in human glioma cells; actives 0.02% (n = 420,000); Potency, µM, without a hit: at the top dose activation, most hits filed as activators; U87-MG GRP78 promoter luciferase reporter, 16 h; active = well fitted activation curve with a large enough effect; inconclusive = small, poorly fitted or top-dose-only effect; inactive = no such curve, though single readings can be large or run the other way; also: potency is read from the fitted curve at half-maximal effect; series mostly up to about 76 µM; % of control where 0% means no effect; nearly all actives have a fitted effect of over 35% in size
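Stably transfected U87-MG human glioma cells carrying a GRP78-based luminescent sensor were seeded at 1000 cells/well, pin-dosed with compounds and incubated 16 h. Luciferase reagent was then added, and end-point luminescence was read after 10 min at room temperature.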
gsp agonist: agonists of gsp mutant (McCune-Albright syndrome). gsp mutant cells, cAMP HTRF, 30 min. Potency, µM (series often up to 76.9 µM), without a hit: at the highest dose activation (cAMP increase), usual class: activators. actives 0.13% (n = 340,000). AID 624287; active = well fitted activation curve with a large enough effect; inconclusive = small, poorly fitted or top-dose-only effect, or another doubt; inactive = no such curve, though single readings can be large or run the other way; cell line not stated here;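 also: phosphodiesterase inhibitor Ro 20-1724 added with compounds to block cAMP breakdown; potency is read from the fitted curve at half-maximal effect; nearly all actives have a fitted effect of over 60% in size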
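Cells stably selected in G418 were plated at 2000/well, grown 16-24 hr, then given compounds in DMSO with the PDE inhibitor […] (300 uM solution added) for 30 min at 37C; cAMP was read by HTRF.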
KCNH2 3.1 block: blocks the human KCNH2 3.1 channel isoform; U2OS KCNH2 3.1, thallium flux FluxOr; stronger effect = lower value; activity change, % (tested at about 1.8 µM); actives 0.95% (n = 340,000); AID 720553;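 active = maximum activity change below -70%; inconclusive = maximum activity change from -70% to -50%; inactive = maximum activity change above -50%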;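 also: thallium influx rate constant from kinetic fluorescence after stimulation buffer; % is scaled to controls: 0 for no effect and ±100 for the full control effect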
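Steps: virus added to U2OS suspension (4 h, RT, dark); medium with 10% FBS added, cells plated, 37 C overnight; FluxOr/Red40 loading buffer 45 min RT; stimulation buffer, 2 min kinetic read; rate constant normalized.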
hERG WT inh: KCNH2 (human, wildtype) channel inhibition; Q12809; U2OS, BacMam KCNH2, thallium flux FluxOr; stronger effect = lower value; activity change, % at 1.84 µM; actives 0.37% (n = 340,000); AID 720551;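 active = maximum activity change below -70%; inconclusive = maximum activity change between -70% and -50%; inactive = maximum activity change above -50%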; also: % is scaled to controls: 0 for no effect and ±100 for the full control effect
Target sequence (Q12809 whole entry, looked up): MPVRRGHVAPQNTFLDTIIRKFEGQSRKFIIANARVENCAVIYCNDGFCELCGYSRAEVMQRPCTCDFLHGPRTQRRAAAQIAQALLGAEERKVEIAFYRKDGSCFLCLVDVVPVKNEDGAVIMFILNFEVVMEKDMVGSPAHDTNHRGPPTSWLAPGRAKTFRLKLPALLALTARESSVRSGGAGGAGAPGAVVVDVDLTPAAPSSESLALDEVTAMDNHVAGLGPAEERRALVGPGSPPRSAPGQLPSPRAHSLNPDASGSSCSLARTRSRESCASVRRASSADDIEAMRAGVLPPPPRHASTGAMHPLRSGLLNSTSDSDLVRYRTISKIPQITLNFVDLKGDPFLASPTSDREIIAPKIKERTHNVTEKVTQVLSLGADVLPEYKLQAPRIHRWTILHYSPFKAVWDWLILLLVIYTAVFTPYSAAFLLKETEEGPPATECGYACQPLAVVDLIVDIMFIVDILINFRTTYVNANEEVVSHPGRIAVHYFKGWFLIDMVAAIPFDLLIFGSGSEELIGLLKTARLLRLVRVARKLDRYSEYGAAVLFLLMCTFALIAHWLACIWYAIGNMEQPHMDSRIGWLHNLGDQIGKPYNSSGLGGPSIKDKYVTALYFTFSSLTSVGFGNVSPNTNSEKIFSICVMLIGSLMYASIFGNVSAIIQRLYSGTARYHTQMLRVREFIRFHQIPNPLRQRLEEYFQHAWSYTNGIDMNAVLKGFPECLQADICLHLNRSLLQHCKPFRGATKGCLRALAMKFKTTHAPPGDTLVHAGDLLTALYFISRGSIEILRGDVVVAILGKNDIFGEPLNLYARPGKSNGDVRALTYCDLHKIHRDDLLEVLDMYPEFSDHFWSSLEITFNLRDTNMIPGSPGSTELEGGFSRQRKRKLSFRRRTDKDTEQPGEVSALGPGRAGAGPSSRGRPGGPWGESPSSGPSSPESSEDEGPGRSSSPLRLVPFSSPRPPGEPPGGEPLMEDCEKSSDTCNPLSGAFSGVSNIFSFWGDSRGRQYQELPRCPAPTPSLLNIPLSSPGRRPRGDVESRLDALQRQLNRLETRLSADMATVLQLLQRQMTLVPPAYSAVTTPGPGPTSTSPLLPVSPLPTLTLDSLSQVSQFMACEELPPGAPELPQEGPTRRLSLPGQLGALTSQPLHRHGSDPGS
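U2OS cells transduced with wild-type KCNH2 virus are loaded with FluxOr dye for 45 min, and thallium flux is measured in kinetic reads before and after stimulation buffer. Rate constants are normalized to DMSO controls.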
Starred values were filed as active, the others as inactive; i = inactive; ? = inconclusive; / = no result shown; [ ] = remark or other dose.

SMILES	Akt phos inh	gsp antagonist	GRP78 ERSR act	gsp agonist	KCNH2 3.1 block	hERG WT inh
O=C(O)c1nc(NCc2ccccc2)ncc1Cl	i	19%	-1%	41%	18	/
Cc1ccccc1C(=O)OCc1nnc(-c2ccc(Cl)cc2)o1	i	-8%	0%	-20%	-77*	-2
COc1ccccc1C1CN(Cc2cccc(C)n2)Cc2ccccc2O1 (stereo not given)	/	/	-4%	/	/	/
CS(=O)(=O)N1CCN(C(=O)C2c3ccccc3Oc3ccccc32)CC1	/	-11%	-2%	-10%	-185*	34
COc1cc(C2CC(=O)Oc3ccc(O)cc32)cc(OC)c1OC (stereo not given)	/	/	50µM*	/	/	/
COc1cc(NC(=O)c2ccc(COc3ccccc3Br)o2)cc(OC)c1OC	i	-9%	-3%	-11%	11	2
Cc1cc(C(=O)N2CCCC(N3CCN(c4cccc(C(F)(F)F)c4)CC3)C2)no1 (stereo not given)	i	4%	-4%	-40%	-3	7
COc1ccc(/C=N/NC(=O)c2ccccc2OCc2ccccc2)c(OC)c1	i	?	-1%	-21%[15.4 µM]	10	-5
N#C/C(=C/c1ccc(-c2ccccc2)o1)c1nc(-c2cccs2)cs1	i	4%	6%	4%	-76*	-20
COCCCN1C(=O)C(O)=C(C(=O)c2ccco2)C1c1ccccc1 (stereo not given)	-108%*	17%	-3%	?	6	-1
COc1ccc(NC(=O)c2sc3cc(C(F)(F)F)cnc3c2-c2cccs2)cc1	i	?	-4%	?	-92*	9
CC(c1ccccc1)C1CC(=O)N(c2ccc(C(=O)O)cc2)C1=O (stereo not given)	-81%*	-5%	-2%	-6%	11	23
O=C1CC[C@@H](CN(Cc2cccnc2)C2CCN(c3ccc(NC(=O)c4cnccn4)cc3)CC2)N1	/	/	1%	/	/	/
OCC1(CCc2ccccc2)CCN(Cc2c(F)ccc(F)c2F)CC1	i	-7%	-3%	-9%	-2	/
COc1cccc2nccc(/C=C/c3ccc(N(C)C)cc3)c12	/	/	-2%	/	/	/
COc1ccc(NC(=O)C(c2ccccc2)N2CCN(c3ccccn3)CC2)cc1Cl (stereo not given)	i	-11%	1%	-1%	-109*	15
CN(C)CC(O)COC(c1ccc(Cl)cc1)c1ccc(Cl)cc1 (stereo not given)	i	17%	-3%	14%	-88*	-43
CCCOc1ccc(CC(=O)NCC2(c3ccccc3)CCOCC2)cc1OC	-117%*	-11%	-5%	0%	-3	-2
O=C(NCc1ccccn1)C1CCN(Cc2cnn(-c3ccccc3)c2-n2cccc2)CC1	/	9%	5%	-9%	-9	-1
COc1ccc(CCNC(=O)C2CCC(=O)N(C3CCCCCC3)C2)cc1 (stereo not given)	i	50µM*	-3%	?	-11	3
N#CC(CCc1ccc([N+](=O)[O-])cc1)(CCc1ccc([N+](=O)[O-])cc1)C(N)=O	i	-5%	-2%	?	-129*	-93*
CCOC(=O)c1c(-c2ccco2)csc1N	-124%*	3%	-3%	1%	14	-7
CCc1cc(C=NC2CCCCC2)c(O)s1	i	-2%	4%	-10%	11	-135*
Cc1cc2c(c(=O)n1CCc1ccccc1)C(c1ccco1)C(C#N)=C(N)O2 (stereo not given)	i	-13%	2%	-30%	5	4
O=C(NCCC(=O)N1CCN(c2cccc(Cl)c2)CC1)c1ccc(Br)cc1	i	-20%	-4%	-2%	-75*	8
SMILES	Akt phos inh	gsp antagonist	GRP78 ERSR act	gsp agonist	KCNH2 3.1 block	hERG WT inh
Cc1occc1C(=O)N(C)CC1CCCN(CCc2ccc(Cl)cc2)C1 (stereo not given)	i	/	-1%	-39%	-72*	11
O=C(c1ccc(C(F)(F)F)cc1)C1CCCN(Cc2cccn2-c2ncccn2)C1 (stereo not given)	i	-8%	-3%	19%	-111*	-112*
Cc1cc(C(=O)Nc2ccccc2-c2nc(CNC(=O)c3ccccc3Cl)c(C)o2)c(C)o1	/	/	3%	/	/	/
COc1ccc(N(CC(=O)NCCSCc2c(F)cccc2Cl)S(C)(=O)=O)cc1OC	i	-11%	-5%	5%	-5	6
COc1cc(C(=O)NNC(=O)c2ccccc2OCc2c(C)noc2C)cc(OC)c1OC	i	-6%	-1%	?	-87*	12
COc1cccc(/C=C/c2ccnc3ccccc23)c1OC	/	/	2%	/	/	/
O=C(N/N=C/c1cn(-c2cccs2)nc1-c1ccccc1)c1ccccc1O	i	28µM*	-1%	-8%	-29	5
O=P(O)(O)O[C@@H]1[C@H](O)[C@H](O)[C@@H](OP(=O)(O)O)[C@H](OP(=O)(O)O)[C@H]1O	/	/	-2%	/	/	/
COc1ccc(CCNC(=O)COC(=O)C23CC4CC(CC(C4)C2)C3)cc1	i	7%	-3%	7%[15.4 µM]	-13	4
COc1ccc(CN2CCC3(CC2)c2ccccc2[C@@H](NC(=O)c2ccccc2)[C@@H]3O)cc1O	/	/	0%	/	/	/
O=[N+]([O-])c1ccc(N2CCN(c3cccc(Cl)c3)CC2)nc1	i	0%	-1%	15%	-32	23
COc1ccccc1NS(=O)(=O)c1cc(C)ccc1C	i	6.3µM*	0%	-21%	-26	0
Cc1ccc(C)c(S(=O)(=O)C(C#N)c2nc3ccccc3nc2N2CCOCC2)c1 (stereo not given)	i	25µM*	-1%	22%	-29	-2
CCN1CCCC1CNC(=O)c1cnn(-c2ncc(C)c(-c3ccc(F)cc3)n2)c1C(C)C (stereo not given)	/	/	-5%	/	/	/
CC(C)(C)n1ncc2c(=O)n(Cc3ccccc3SC(F)(F)F)cnc21	/	/	-3%	/	/	/
C[C@H](CO)N1C[C@H](C)[C@@H](CN(C)C(=O)Nc2ccccc2)Oc2ccc(NC(=O)Nc3ccc4c(c3)OCO4)cc2C1=O	i	-2%	-3%	/	-120*	-17
COC(=O)c1ccc(C23CC4(C2)[C@H](CN(CC2CCCCC2)[C@@H]4c2ccccc2)C3c2ccc(Cl)nc2)cc1 (stereo not given in full)	i	-14%	-3%	6%	-11	-7
c1ccc2c(NC3CCCC3)nnc(NC3CCCC3)c2c1	i	17%	-5%	-16%	-82*	7
CNc1nc(Cl)c(SC)c(NC2CCCCC2)n1	i	-9%	-2%	-28%	/	-13
CCCCCCC[n+]1ccc(/C=C/c2c[nH]c3ccccc23)c2ccccc21	/	/	-12%	/	/	/
COc1ccccc1NS(=O)(=O)c1cccc(NC(=O)Nc2ccc(Cl)cc2)c1	i	28µM*	4%	17%	2	13
COC(=O)C1CCCCN1Cc1ccc2c(c1)CN(Cc1cn[nH]c1-c1ccc(F)cc1)CCO2 (stereo not given)	/	/	-3%	/	/	/
O=C(Nc1nc(-c2cccc3ccccc23)cs1)c1ccc2c(c1)S(=O)(=O)c1ccccc1C2=O	i	2%	8%	4%[15.4 µM]	-106*	-33
COc1ccc(CNC(=O)c2ccc(NC(=O)C3CCCO3)cc2)cc1 (stereo not given)	-105%*	13%	0%	17%	3	4
